Source: PubChem BioAssay (Tox21)
Activity calls are given as the source filed them. A call without a number means that no potency is given here. Calls follow the shape of the dose curve; as a rule, active = well fitted activation curve with a large enough effect in the signal ratio in the repeat runs (not every such curve was filed as active); inconclusive = weak or mixed curves, or effect the other way; inactive = no such curve, though single readings can be large or run the other way; the % refers to the signal ratio.
Potency is read from the fitted curve at half-maximal effect.

What follows are compounds tested against Glucocorticoid receptor (Homo sapiens) (UniProt P04150) (assay: qHTS assay to identify small molecule agonists of the glucocorticoid receptor (GR) signaling pathway (AID 720691)). Conditions: GR-bla HeLa, beta-lactamase reporter ratio, 18 h; series mostly up to 62.4 µM.
Chain of Glucocorticoid receptor (Homo sapiens) (P04150 whole entry, looked up): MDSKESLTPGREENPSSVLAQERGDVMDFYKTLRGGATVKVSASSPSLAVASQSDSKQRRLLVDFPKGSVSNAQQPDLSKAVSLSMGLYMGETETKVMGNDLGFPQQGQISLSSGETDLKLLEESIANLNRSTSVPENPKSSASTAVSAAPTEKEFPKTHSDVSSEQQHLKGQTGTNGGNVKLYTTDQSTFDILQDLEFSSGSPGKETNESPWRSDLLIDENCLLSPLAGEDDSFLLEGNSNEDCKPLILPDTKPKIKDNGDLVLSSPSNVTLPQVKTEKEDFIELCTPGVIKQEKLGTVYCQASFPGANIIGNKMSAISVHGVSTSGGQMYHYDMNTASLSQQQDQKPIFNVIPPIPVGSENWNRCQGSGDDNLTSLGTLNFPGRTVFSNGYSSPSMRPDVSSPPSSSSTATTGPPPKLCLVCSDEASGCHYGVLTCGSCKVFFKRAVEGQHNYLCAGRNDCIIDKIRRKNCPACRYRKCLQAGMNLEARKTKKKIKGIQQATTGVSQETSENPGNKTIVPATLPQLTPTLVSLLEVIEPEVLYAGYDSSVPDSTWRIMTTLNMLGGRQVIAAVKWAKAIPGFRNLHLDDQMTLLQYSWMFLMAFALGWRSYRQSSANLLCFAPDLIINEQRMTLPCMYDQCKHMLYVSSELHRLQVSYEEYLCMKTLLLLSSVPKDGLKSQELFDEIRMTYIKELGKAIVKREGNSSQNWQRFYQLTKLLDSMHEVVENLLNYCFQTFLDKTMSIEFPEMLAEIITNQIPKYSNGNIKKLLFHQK
Method in brief: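 Reporter read-out: fluorescence intensity following 2 h room-temperature LiveBLAzer B/G FRET substrate loading. Prior step: GR-bla HeLa cells held 4 h, then treated 18 h at 37 C.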
In the case of COc1ccccc1N1CCN(CC(O)COc2cccc3ccccc23)CC1 (stereo not drawn), the Potency is reported as “inactive”. CN1CC(=O)N2[C@H](c3ccc4c(c3)OCO4)c3[nH]c4ccccc4c3C[C@@H]2C1=O was tested, and the Potency was “inactive”. CCOC(=O)C1=C(C)NC(C)=C(C(=O)OC)C1c1cccc(Cl)c1Cl (stereo not drawn) was tested, and the Potency was “inactive”. In the case of CCC(C)COC(C)=O (stereo not drawn), the Potency is reported as “inactive”. For CCCCC(CC)COP(=O)(O)O (stereo not drawn), the Potency was “inactive”. For CCCCCCCCOc1ccc(C(=O)O)cc1, the Potency was “inactive”. With C[C@H]1c2cccc(O)c2C(O)=C2C(=O)[C@]3(O)C(O)=C(C(N)=O)C(=O)[C@@H](N(C)C)[C@@H]3[C@@H](O)[C@@H]21 the Potency was “inactive”. With CN(C)CCC=C1c2ccccc2C=Cc2ccccc21 the Potency was “inactive”. O=C(/C=C/c1ccccc1)OCCc1ccccc1 was tested, and the Potency was “inactive”. CCOc1ccc(Cc2nccc3cc(OCC)c(OCC)cc23)cc1OCC was tested, and the Potency was “inactive”. For CN1C(=O)c2ccccc2C1=O, the Potency was “inactive”. For CC(=O)N/N=C/c1ccc([N+](=O)[O-])o1, the Potency was “inactive”. For CC1(C)O[C@@H]2C[C@H]3[C@@H]4C[C@H](F)C5=CC(=O)C=C[C@]5(C)[C@H]4[C@@H](O)C[C@]3(C)[C@]2(C(=O)CO)O1, the Potency was 1290 nM [inconclusive] (active).
